This is an account of results in article PMC7862700, “An all-to-all approach to the identification of sequence-specific readers for epigenetic DNA modifications on cytosine”.

What all share (experiment): DAPPL (digital affinity profiling via proximity ligation, sequencing); 10 mM Tris-HCl pH 7.5, 50 mM NaCl, 1 mM DTT, 4% glycerol, room temperature, 30 min; GST-TFs on glutathione beads, 16-mer random dsDNA library, 0.1% formaldehyde crosslink after washing; high values mean tight binding
Conditions in all cases: protein: recombinant; tags: N-terminal GST; dsDNA, one strand shown

One assay concerns the target T1, ELK4 (Homo sapiens, UniProt P28324-2 1-405).
T1 sequence: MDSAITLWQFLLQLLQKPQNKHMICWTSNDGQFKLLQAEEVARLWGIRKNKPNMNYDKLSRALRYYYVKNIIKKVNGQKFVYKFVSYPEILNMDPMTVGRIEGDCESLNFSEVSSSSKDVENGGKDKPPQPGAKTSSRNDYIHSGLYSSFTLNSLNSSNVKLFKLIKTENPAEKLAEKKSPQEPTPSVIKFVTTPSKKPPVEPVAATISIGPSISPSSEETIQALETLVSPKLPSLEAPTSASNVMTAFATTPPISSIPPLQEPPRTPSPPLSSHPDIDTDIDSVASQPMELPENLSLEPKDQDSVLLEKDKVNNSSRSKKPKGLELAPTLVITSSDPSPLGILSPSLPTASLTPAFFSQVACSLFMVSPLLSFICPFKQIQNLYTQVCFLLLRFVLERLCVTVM
The gist of the method: (§1)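 Beads coated with glutathione captured GST-fused human transcription factors that had been expressed in yeast, and the factors were then given DNA barcodes and pooled with a tag-only sample. The pools were incubated with 200 nmole of a random double-stranded 16-mer DNA library in Tris/NaCl/DTT/glycerol buffer for 30 min at room temperature, washed, crosslinked with 0.1% formaldehyde and proximity-ligated with BsaI/T4 ligase at 37 °C for 1 h. PCR amplification and Illumina NextSeq500 sequencing came last. Binding signal is each hexamer's read frequency for a factor divided by its frequency for the tag-only sample.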

The target of a further assay is T2, ELF3 (Homo sapiens, UniProt P78545 1-371).
T2 sequence: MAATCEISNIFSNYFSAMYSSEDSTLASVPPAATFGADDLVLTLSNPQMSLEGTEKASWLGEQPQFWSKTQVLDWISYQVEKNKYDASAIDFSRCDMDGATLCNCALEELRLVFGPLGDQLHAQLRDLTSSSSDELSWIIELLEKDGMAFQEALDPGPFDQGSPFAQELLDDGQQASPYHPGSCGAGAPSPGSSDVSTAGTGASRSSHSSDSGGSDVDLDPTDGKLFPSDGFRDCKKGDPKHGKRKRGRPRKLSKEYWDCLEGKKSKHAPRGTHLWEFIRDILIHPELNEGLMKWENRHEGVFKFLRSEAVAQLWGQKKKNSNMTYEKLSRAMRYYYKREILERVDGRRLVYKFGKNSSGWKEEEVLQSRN
An outline of the steps:
as §1

The target of a further assay is ETV1 (Homo sapiens, UniProt P50549 1-477). An outline of the steps:
as §1

A further assay concerns the target T3, ERF (Homo sapiens, UniProt P50548 1-548).
T3 sequence: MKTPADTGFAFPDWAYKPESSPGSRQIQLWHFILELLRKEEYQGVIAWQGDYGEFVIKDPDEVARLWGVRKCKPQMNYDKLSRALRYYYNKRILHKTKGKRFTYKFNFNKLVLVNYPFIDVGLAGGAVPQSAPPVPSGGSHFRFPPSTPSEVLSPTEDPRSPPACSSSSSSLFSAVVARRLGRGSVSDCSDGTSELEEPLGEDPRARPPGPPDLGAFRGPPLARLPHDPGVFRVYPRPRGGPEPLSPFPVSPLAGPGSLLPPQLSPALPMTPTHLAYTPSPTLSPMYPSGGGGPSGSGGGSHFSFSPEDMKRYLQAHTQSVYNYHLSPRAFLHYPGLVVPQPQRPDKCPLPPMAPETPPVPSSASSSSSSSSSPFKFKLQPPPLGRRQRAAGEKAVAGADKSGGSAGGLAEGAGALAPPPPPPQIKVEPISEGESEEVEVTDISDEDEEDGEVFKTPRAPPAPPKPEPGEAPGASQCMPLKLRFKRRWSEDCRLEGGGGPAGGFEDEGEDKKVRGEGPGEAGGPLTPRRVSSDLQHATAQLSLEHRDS
The gist of the method: as §1

The next assay addresses T4, ETV3L (Homo sapiens, UniProt Q6ZN32 1-361).
T4 sequence: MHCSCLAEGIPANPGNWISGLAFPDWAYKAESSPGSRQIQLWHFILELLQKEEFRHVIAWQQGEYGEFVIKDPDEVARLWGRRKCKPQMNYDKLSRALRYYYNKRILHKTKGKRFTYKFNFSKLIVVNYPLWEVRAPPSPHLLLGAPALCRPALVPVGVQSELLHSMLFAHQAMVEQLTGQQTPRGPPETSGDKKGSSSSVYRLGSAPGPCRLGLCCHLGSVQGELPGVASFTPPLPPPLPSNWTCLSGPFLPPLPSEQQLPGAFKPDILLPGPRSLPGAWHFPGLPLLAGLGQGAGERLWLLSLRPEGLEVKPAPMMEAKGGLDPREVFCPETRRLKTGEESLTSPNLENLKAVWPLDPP
An outline of the steps: as §1

The target in a further assay is T5, ETS2 (Homo sapiens, UniProt P15036 1-469).
T5 sequence: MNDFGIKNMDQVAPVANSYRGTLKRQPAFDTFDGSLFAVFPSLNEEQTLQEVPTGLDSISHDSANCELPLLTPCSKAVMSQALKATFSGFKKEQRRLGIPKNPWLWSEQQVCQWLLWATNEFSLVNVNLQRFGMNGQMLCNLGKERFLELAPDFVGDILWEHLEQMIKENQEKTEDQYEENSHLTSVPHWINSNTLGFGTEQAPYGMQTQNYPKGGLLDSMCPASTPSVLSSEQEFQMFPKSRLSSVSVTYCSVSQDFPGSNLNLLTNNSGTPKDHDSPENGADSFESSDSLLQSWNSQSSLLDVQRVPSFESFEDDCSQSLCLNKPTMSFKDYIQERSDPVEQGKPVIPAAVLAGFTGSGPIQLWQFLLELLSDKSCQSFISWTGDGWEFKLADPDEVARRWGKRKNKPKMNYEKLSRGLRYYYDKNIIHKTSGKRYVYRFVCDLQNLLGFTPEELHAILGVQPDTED
An outline of the steps: as §1

The target in the next assay is T6, SPDEF (Homo sapiens, UniProt O95238 1-335).
T6 sequence: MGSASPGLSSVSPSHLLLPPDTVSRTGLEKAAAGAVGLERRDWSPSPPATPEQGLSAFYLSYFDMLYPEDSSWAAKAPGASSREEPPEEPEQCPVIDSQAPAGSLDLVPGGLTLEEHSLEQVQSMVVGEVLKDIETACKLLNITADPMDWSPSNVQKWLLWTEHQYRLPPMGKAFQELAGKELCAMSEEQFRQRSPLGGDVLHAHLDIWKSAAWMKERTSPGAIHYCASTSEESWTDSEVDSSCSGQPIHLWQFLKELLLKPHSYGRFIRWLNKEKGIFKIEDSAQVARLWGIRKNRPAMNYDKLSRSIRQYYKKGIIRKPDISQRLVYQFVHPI
An outline of the steps: as §1

In a further assay the target is T7, ETV7 (Homo sapiens, UniProt Q9Y603 1-341).
T7 sequence: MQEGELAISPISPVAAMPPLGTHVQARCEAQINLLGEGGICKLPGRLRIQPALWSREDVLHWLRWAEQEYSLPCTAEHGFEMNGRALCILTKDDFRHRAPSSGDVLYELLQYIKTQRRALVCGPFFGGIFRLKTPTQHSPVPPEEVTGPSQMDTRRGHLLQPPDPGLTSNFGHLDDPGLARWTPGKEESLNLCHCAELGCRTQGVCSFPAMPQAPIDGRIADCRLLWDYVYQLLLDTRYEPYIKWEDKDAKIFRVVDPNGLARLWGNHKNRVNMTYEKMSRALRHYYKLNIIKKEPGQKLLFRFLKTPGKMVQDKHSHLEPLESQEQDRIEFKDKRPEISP
An outline of the steps: as §1

The target of another assay is T8, ETV3 (Homo sapiens, UniProt P41162-2 1-143).
T8 sequence: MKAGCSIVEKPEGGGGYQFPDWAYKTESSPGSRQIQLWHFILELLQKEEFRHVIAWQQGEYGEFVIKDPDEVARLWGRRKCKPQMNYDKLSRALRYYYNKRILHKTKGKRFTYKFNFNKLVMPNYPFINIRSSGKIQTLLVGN
An outline of the steps: as §1

The target of a further assay is ETV6 (Homo sapiens, UniProt P41212 1-452). The gist of the method: as §1
Sequence of ETV6 (P41212 whole entry): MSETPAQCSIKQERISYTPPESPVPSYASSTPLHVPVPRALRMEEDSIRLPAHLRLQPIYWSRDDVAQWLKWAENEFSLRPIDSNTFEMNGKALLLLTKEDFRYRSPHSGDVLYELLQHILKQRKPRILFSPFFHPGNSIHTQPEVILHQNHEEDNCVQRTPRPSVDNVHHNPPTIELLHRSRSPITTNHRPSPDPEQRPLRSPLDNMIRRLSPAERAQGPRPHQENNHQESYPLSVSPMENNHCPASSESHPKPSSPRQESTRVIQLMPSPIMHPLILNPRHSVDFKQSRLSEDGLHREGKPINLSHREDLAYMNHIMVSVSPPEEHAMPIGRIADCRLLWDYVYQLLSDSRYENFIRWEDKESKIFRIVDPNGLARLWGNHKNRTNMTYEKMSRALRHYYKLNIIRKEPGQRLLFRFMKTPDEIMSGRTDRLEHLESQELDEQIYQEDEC

Sequence of ETV1 (P50549 whole entry): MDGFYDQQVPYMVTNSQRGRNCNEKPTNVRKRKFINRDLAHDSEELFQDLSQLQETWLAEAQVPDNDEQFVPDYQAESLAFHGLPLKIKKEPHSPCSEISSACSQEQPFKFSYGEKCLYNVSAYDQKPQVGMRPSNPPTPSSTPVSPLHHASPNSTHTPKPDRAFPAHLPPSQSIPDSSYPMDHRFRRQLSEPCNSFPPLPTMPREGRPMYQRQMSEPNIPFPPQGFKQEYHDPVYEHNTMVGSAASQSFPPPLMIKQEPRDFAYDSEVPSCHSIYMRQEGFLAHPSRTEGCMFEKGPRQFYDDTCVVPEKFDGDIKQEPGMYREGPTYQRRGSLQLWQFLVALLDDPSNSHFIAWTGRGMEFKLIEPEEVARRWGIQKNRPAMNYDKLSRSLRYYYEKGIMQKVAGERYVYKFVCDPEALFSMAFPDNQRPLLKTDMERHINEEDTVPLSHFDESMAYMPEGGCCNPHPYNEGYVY

Turning to ACCCCT, the binding signal in the assay with ELK4 was 1.28 fold enrichment (6-mer frequency, TF over GST control); with ELF3, 1.09 fold enrichment (6-mer frequency, TF over GST control); with ETV1, 1.21 fold enrichment (6-mer frequency, TF over GST control); with ERF it was 1.06 fold enrichment (6-mer frequency, TF over GST control); with ETV3L, 1.05 fold enrichment (6-mer frequency, TF over GST control); with ETS2, 1.08 fold enrichment (6-mer frequency, TF over GST control). Besides, the binding signal was 1.16 fold enrichment (6-mer frequency, TF over GST control) in the assay with SPDEF; 1 fold enrichment (6-mer frequency, TF over GST control) with ETV7; 1.03 fold enrichment (6-mer frequency, TF over GST control) with ETV3; 1.16 fold enrichment (6-mer frequency, TF over GST control) in the assay with ETV6.
